High-throughput results from PubChem.
TDP1 inh = inhibitors of human tyrosyl-DNA phosphodiesterase TDP1. recombinant TDP1, AlphaScreen DNA substrate cleavage. Q9NUW8. Potency, µM (top dose mostly 130 µM), for the others: at the highest dose activity change, negative = inhibition, actives largely listed as inhibitors. actives 0.28% (n = 350,000). AID 485290; also: % is scaled to controls: 0 for no effect and ±100 for the full control effect; nearly all actives have a fitted effect of over 40% in size
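E. coli-derived human Tdp1, 1 nM final. Cpd preinc 15 min RT; substrate 15 nM final, 5 min RT; AS bead mix 10 ug/ml final, 10 min RT. Signal loss = tyrosine-FITC cleavage. No-enzyme wells = max signal.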
DT40 TDP1 no CPT = qHTS for Inhibitors of human tyrosyl-DNA phosphodiesterase 1 (TDP1): qHTS in cells in absence of CPT; DT40 Tdp1-/- hTDP1 cells, no CPT, ATP luminescence, 48 h; Potency, µM (top dose mostly 46.2 µM), without a hit: at the highest dose activity change, negative = growth inhibition, hits mostly inhibitors; actives 15% (n = 420,000); also: % is scaled to controls: 0 for no effect and ±100 for the full control effect; nearly all actives have a fitted effect of over 55% in size
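No-CPT arm: Tdp1-/-;hTDP1 DT40 cells (400/well) plus compounds, incubated ≥48 hr at 37 °C. Readout CellTiter-Glo luminescence.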
DT40 TDP1 CPT = DT40-hTDP1 cell growth loss with CPT | Potency, µM (doses to about 46.2 µM), without a hit: top-dose activity change, negative = growth inhibition, usual class: inhibitors | actives 12% (n = 420,000) | chicken DT40 Tdp1-/-;hTDP1 cells + 20 nM CPT, ATP luminescence, 48 h; also: % is scaled to controls: 0 for no effect and ±100 for the full control effect; nearly all actives have a fitted effect of over 55% in size
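Cell growth measured by CellTiter-Glo luminescence after a minimum 48 h, 37 C compound exposure with 20 nM CPT in Tdp1-knockout DT40 cells stably expressing hTDP1, seeded 400/well; qHTS titration format.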
ClpP mod = qHTS Assay for Activators of ClpP | ATP-dependent Clp protease proteolytic subunit (Bacillus subtilis (strain 168)), P80244 | purified B. subtilis ClpP, FRET peptide cleavage, 20 min | Potency, µM (series often up to 57.5 µM), for inactives: at the top dose activity change, negative = active | actives 1.9% (n = 340,000) | AID 651965, 2013; active = well fitted falling curve with a large enough effect; inconclusive = small, poorly fitted or top-dose-only effect; inactive = no such curve, though single readings can be large or run the other way; also: the source files actives as falling curves though it sought activators and does not explain the sign; nearly all actives have a fitted effect of over 65% in size
Target sequence (P80244 whole entry, looked up): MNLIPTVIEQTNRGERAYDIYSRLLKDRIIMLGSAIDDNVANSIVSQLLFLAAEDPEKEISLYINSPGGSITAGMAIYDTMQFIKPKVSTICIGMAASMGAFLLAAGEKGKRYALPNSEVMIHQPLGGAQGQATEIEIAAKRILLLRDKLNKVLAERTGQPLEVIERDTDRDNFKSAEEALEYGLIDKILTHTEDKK
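FRET quenching reversal measured ClpP activation: 10 microg/mL B. subtilis ClpP at pH 8 with the FRET-FV decapeptide, read at 430 nm after 320 nm excitation. The 20-min minus 0-min signal was scaled between DMSO/no-enzyme wells and ADEP (5.8 microM final).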
* marks the source's active call; other numbers are inactive results; ? = inconclusive; · = no result given; [ ] = dose if it differs, or a comment. Compounds with a hit are over-represented: about 17% of the library has one in this group of screens. Unless noted, calls follow the shape of the dose curve; as a rule, active = well fitted curve in the direction sought with a large enough effect; inconclusive = small, poorly fitted or top-dose-only effect, or another doubt; inactive = no such curve, though single readings can be large; an effect the other way counts as inactive or inconclusive. Potency is read from the fitted curve at half-maximal effect.

SMILES	TDP1 inh	DT40 TDP1 no CPT	DT40 TDP1 CPT	ClpP mod
COc1cc(OC)cc(C(=O)Nc2ccccc2-c2nc3ccccc3s2)c1	-5%[12.3 µM]	5.8µM*	10µM*	-1%
Cc1ccc(-c2nc(-c3cccnc3)sc2CC(=O)O)cc1	·	2%	-13%	3%
C=CCC[C@H](Cc1ccc(F)cc1)C(=O)OC[C@H](Cc1c[nH]c2ccccc12)NC(=O)[C@H](CC=C)CC(=O)NCCO	5%	18µM*	?	-6%
Cc1ccc(-c2nc3cc(C)c(Br)c(C)n3c2Cc2ccsc2)cc1	·	7.3µM*	5.2µM*	-1%
O=S(=O)(O)NC1CCCCC1	9%	-6%	1%	·
COc1cc(=O)n2c(c1C(=O)NC(C)c1ccco1)CCN(Cc1ccnc3ccccc13)CC2 (stereo unspecified)	·	-11%	?	·
Cc1cccc(CN2CCN(C(=O)c3ccccc3F)CC2)c1	-11%	-4%	-8%	1%
CCCCCCCCNC(=O)c1cccnc1SCC(=O)Nc1ccc(OC)cc1OC	3%	21µM*	-26%	-5%
O=C(Nc1cccc(Cl)c1)N1CCC(CN2CCOCC2)CC1	5%	-22%	-12%	1%
CCC(=O)N1N=C(c2ccccc2)CC1c1ccccc1 (stereo unspecified)	2%	-17%	-2%	0%
Cc1ccccc1-c1cnc(C(O)c2c(C)ccc3ccccc23)[nH]1 (stereo unspecified)	·	?	?	-5%
Cc1ccc(N2C(=O)C(Cl)=C(Nc3c(C)n(C)n(-c4ccccc4)c3=O)C2=O)cc1	3%	13µM*	?	-1%
c1ccc2nc3ccccc3nc2c1	3%	2%	12%	-5%
COCCNC(=S)N/N=C(\C)c1ccc(Cl)s1	11%	21µM*	?	·
CCS(=O)(=O)N1CCC(C(=O)NCc2ccc(F)cc2)CC1	5%	-11%	-4%	1%
CCc1ccc(CN(C)C(=O)C2CCC(=O)N(CC3CCCCC3)C2)cc1 (stereo unspecified)	3%	?	23µM*	0%
Cc1ccc(C)c(N2CCN(C(=O)c3cc4c(=O)n(Cc5ccccc5)ccc4nc3C)CC2)c1	6%	23µM*	16µM*	?
CC(C)C(=O)NNC(=O)c1cc2sccc2s1	3%	-4%	14%	-9%
CCOP(=O)(OCC)c1nc(-c2ccc(Cl)cc2Cl)oc1N1CCCCC1	3%	18µM*	12µM*	·
CC(=O)N1N=C(c2ccc3ccccc3c2)OC1(C)C	3%	?	18µM*	14%
O=C(CN1CCc2ccccc2C1)Nc1cc(S(=O)(=O)N2CCOCC2)ccc1N1CCOCC1	8%	23µM*	9.2µM*	0%
CCN1C(=O)[C@@H]2[C@@H](c3ccc(-c4ccc(OC)cc4)cc3)N3CCC[C@@]3(C(=O)OC)[C@@H]2C1=O	3%	21µM*	?	-9%
CC(=O)Nc1c(C)nn(-c2ccccc2)c1N1CCC(C(=O)NCc2cccc(F)c2)CC1	8%	-20%	-11%	-3%
Nc1ccn([C@@H]2O[C@H](CO)[C@@H](O)C2(F)F)c(=O)n1	·	0.0094µM*	0.0094µM*	·
CC(=O)c1ccc(NC(=O)CSc2nnc3ccc(-c4ccc(F)cc4)nn23)cc1	3%	2%	-9%	1%
SMILES	TDP1 inh	DT40 TDP1 no CPT	DT40 TDP1 CPT	ClpP mod
COCCNC(=S)N1CCN(c2cccc(C(F)(F)F)c2)CC1	3%	23µM*	?	·
CCc1ccc(Nc2nc(-c3cc4cccc(OC)c4oc3=O)c(CC)s2)cc1	2%	23µM*	?	0%
CCCCCCNC(=O)CCCCCNS(=O)(=O)c1ccc(OC)cc1	3%	?	18µM*	1%
CCN(CC)S(=O)(=O)c1ccc(N2CCOCC2)c(NC(=O)CC(C)(C)C)c1	0%	13%	-8%	2%
Cc1ccc(SCc2cc(=O)c3c(=O)n(-c4ccccc4)[nH]c3[nH]2)cc1	11%	-15%	22%	·
CC(=O)c1cc(F)c(N2CCN(C(=O)COc3ccccc3F)CC2)cc1C	-2%	16µM*	21µM*	1%
